Source: PubChem BioAssay (The Scripps Research Institute Molecular Screening Center)
Most compounds without a hit are left out; they make up all but 0.87% or so of the library.
TLR9-MyD88 inh = blocks human TLR9 binding to MyD88 | Q9NR96+Q99836 | CHO BLA complementation TLR9-MyD88, CCF4 FRET ratio | hit rate 0.21% among 340,000 | inhibition, % at 4.98 µM;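 active = inhibition above the mean over all tested compounds plus 3 SD, cut at about 21% in these data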;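 note: 0% = DMSO only wells and 100% = clavulanate BLA inhibitor control wells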
IDE cell activ = IDE (human) activation, cell-based; P14735; HEK cells, FAbeta-B cleavage, fluorescence polarization; 0% vehicle, 100% cell-free pure enzyme wells; activation, % at 5.96 µM; hit rate 0.073% among 340,000; AID 493087;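 active = activation above the mean of all tested compounds plus 3 SD, set per screening campaign, cut at about 17% in these data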
TLR4 MyD88 comp = inhibitors of human TLR4-MyD88 binding. AID 861. HeLa CL3-4 TLR4/MyD88 BLA complementation, FRET ratio. hit rate 0.18% among 200,000. O00206+Q99836. inhibition, % at 8.4 µM; in the data active = inhibition above about 25%;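 note: 0% = vehicle and 100% = reference inhibitor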
IDE inh = cellular human IDE inhibition. HEK cells, FAbetaB cleavage, fluorescence polarization. hit rate 0.41% among 320,000. P14735. inhibition, % at 5.59 µM;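 active = percent inhibition above the average of all tested compounds plus 3 SD, set per screening campaign, cut at about 16% in these data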;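 note: IDE supplied by intact live HEK cells; FP after avidin binding of uncleaved biotin substrate so inhibition keeps polarization high; 0% = DMSO wells and 100% = 60 µM reference IDE inhibitor Ii1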
NOD2-RIPK2 inh = blocks binding of human NOD2 to RIPK2 | O43353 | CHO BLA complementation NOD2-RIPK2, CCF4 ratio | inhibition, % at 4.98 µM | hit rate 0.38% among 360,000 | AID 624267; in the data active = inhibition above about 21%;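 note: 0% = vehicle only and 100% = reference blocker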
Target sequence (O43353 whole entry, looked up): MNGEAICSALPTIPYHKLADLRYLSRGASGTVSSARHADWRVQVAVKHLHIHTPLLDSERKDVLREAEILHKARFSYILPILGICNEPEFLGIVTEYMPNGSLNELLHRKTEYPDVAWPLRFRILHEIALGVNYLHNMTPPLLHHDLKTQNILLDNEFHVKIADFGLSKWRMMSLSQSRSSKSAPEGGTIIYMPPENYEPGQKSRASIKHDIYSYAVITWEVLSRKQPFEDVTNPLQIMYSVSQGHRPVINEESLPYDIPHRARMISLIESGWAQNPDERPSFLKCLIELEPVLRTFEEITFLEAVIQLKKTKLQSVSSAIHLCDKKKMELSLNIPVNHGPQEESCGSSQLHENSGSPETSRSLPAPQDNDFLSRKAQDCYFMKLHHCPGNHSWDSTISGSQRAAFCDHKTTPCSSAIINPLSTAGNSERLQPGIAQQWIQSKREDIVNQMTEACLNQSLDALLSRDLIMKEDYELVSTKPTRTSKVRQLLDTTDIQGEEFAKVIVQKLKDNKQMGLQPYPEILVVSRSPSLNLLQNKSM
IDE cell inh cf = confirmation of human insulin-degrading enzyme inhibitors in cells; shares compounds with IDE inh; HEK cells, FAbetaB cleavage, fluorescence polarization; inhibition, % at 5.59 µM; hit rate 51% among 1,200; AID 435028;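 active = mean inhibition across triplicate wells above the cutoff set by the earlier primary insulin-degrading enzyme screen, cut at about 16% in these data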;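 note: 0% = DMSO wells and 100% = 60 µM reference IDE inhibitor Ii1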
HEK cytotox = kills HEK cells in IDE inhibitor counter-screen. shares compounds with IDE inh. HEK293 cytotoxicity, ATP luminescence. inhibition, % at 5.59 µM. hit rate 28% among 1,200. AID 449730; in the data active = inhibition above about 22%;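 note: 0% = vehicle wells and 100% = reference cytotoxic drug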
* marks the source's active call; other numbers are inactive results; . = no result given.

SMILES | TLR9-MyD88 inh | IDE cell activ | TLR4 MyD88 comp | IDE inh | NOD2-RIPK2 inh | IDE cell inh cf | HEK cytotox
CCN1C(=O)/C(=C/C=C2/Sc3ccc4ccccc4c3N2CCO)SC1=S | -10.8 | -6.2 | 15.7 | 23.6* | -3.3 | 8.8 | 13.4
CCN(CC)c1ccc2cc(C(C)=O)c(=O)oc2c1 | -4.7 | -36.9 | -4.6 | 35.3* | 8.8 | 17.9* | 9.8
O/C(=C\c1nc2ccccc2[nH]1)c1cccs1 | -3.9 | -4.8 | . | 7.5 | -7.5 | . | .
CSc1nsc(SCC(=O)Nc2ccccc2C(=O)O)n1 | -3.4 | -10.1 | . | 17.0* | -2.3 | 15.4 | 12.4
CCCOc1ccc(-c2c(C(=O)N/N=C(\C)COc3ccccc3)nnn2-c2nonc2N)cc1 | -1.0 | -1.4 | . | 19.6* | -6.8 | 5.5 | 2.6
COc1ccc(-c2ccc(CN3C(C(C)C)C(=O)N(Cc4cn(CC5CCCCC5)nn4)CCS3(=O)=O)cc2)cc1OC (configuration not stated) | -8.1 | . | . | . | 2.0 | . | .
c1ccc(-n2ncc3c(NCc4ccco4)ncnc32)cc1 | -0.5 | 1.1 | -0.3 | -0.6 | -10.9 | . | .
O=c1[nH]c(=S)[nH]c2c1C(C1CCCCC1)OC(C1CCCCC1)C2 (configuration not stated) | . | . | . | . | -0.3 | . | .
O=C(CNC(=O)c1ccc(Oc2ccccc2)cc1)OCc1ccc(Br)cc1 | 3.4 | -20.6 | 10.1 | 28.1* | 7.8 | 6.4 | 4.5
CN1CCN(C(=O)c2ccc(-c3cnn(C)c3)c3ccoc23)CC1 | . | . | . | . | -21.1 | . | .
Cc1ccc2nc(-c3ccc(SCC(=O)N4CCc5ccccc54)nc3)[nH]c2c1 | -0.5 | -24.2 | 1.7 | 26.4* | 2.4 | 10.1 | 13.2
CN1Cc2sc(NC(=S)NC(=O)c3ccccc3)c(C#N)c2CC1(C)C | . | . | . | 58.0* | . | 4.0 | 15.2
CC(=O)C1=C(C)NC(SCSc2ccccc2)=C(C#N)C1c1cccnc1 (configuration not stated) | . | . | -5.5 | 21.2* | . | 12.7 | 13.4
O=C(O)c1ccc(Nc2ncnc3c2cnn3Cc2ccccc2)cc1 | 13.0 | -18.4 | 6.5 | 17.0* | -5.6 | 8.6 | 3.7
O=C(O)CCNS(=O)(=O)c1cccc2nsnc12 | -0.2 | -1.0 | . | -0.6 | 0.7 | . | .
COc1ccc(C(O)c2nc(-c3cc4ccccc4o3)cs2)cc1 (configuration not stated) | . | . | . | . | 2.7 | . | .
CCN(CC)c1ccc2cc(-c3nnc(-c4ccncc4)o3)c(=O)oc2c1 | 3.6 | -146.2 | -2.0 | . | -4.5 | . | .
CCC(=O)NCCc1nc2cc(NC(=O)c3cccc([N+](=O)[O-])c3)ccc2n1C | -4.4 | 0.6 | . | . | 0.4 | . | .
CC1CN(CC(=O)NN=C(c2ccccc2)c2ccccc2)CC(C)O1 (configuration not stated) | -7.8 | 6.2 | -12.9 | 0.3 | -0.6 | . | .
COc1cc(/C=C2/CCC/C(=C\c3cc(O)c(OC)c(Cl)c3)C2=O)cc(Cl)c1O | -2.7 | -20.5 | 0.1 | 23.5* | -2.2 | 24.1* | 87.4*
CC(C)CNc1ncnc2c1cnn2Cc1ccccc1Cl | -3.3 | -10.6 | . | 17.1* | 6.3 | 9.4 | 12.4
Cc1ccc(S(=O)(=O)N(CC(=O)Nc2ccccc2C(=O)O)c2ccccc2C)cc1 | 5.1 | 5.2 | 7.5 | 3.1 | -8.1 | . | .
O=C1c2cccc3cccc(c23)C(=O)N1Cc1cccnc1 | 8.7 | 1.1 | . | 2.8 | -5.6 | . | .
COc1cc(/C=C/c2nc3ccccc3s2)cc(OC)c1O | 15.1 | -101.4 | 11.5 | 141.7* | 9.2 | 102.8* | 15.6
COc1ccc(/C=N/Nc2ccc(C(=O)O)cc2)c(OC)c1OC | -3.4 | 0.8 | . | 0.1 | -4.7 | . | .
SMILES | TLR9-MyD88 inh | IDE cell activ | TLR4 MyD88 comp | IDE inh | NOD2-RIPK2 inh | IDE cell inh cf | HEK cytotox
CC(C)NC(=O)/C(C#N)=C\c1ccc(N(C)C)o1 | 0.1 | -23.8 | -5.7 | 5.9 | 0.0 | . | .
Oc1[nH]c(N=C2N=c3ccccc3=N2)c2ccccc12 | 9.7 | -16.1 | . | 26.2* | 13.3 | 20.3* | 76.2*
CCN(CC)c1ccc2cc(C=O)c(=O)oc2c1 | -1.9 | -68.9 | 12.2 | 90.5* | 3.5 | 67.3* | 12.2
C[C@@H]1C=C(C(=O)NCc2nc3ccccc3[nH]2)O[C@H](OCc2ccc(CO)cc2)C1 | -8.1 | 0.1 | . | 2.7 | -12.7 | . | .
Cc1ccc(N=C2NC(=O)/C(=C/c3cn(C)c4ccccc34)S2)cc1C | -10.5 | -36.5 | -23.4 | 18.8* | -8.6 | 52.1* | 21.9
Cc1ccc(O)c(Nc2c3ccccc3nc3ccccc23)c1 | -21.6 | 0.2 | . | 0.6 | -15.2 | . | .
O=C(OCC(=O)N(C1CCCCC1)C1CCCCC1)c1ccc(Cl)nc1 | -6.7 | 1.5 | . | 8.0 | -0.7 | . | .
CCCCCCCCN1C(=O)[C@H](CC(=O)N2CCN(C(=O)OCC)CC2)C[C@@]2(C(=O)OCC)CCCC=C12 | . | . | . | . | -4.2 | . | .
N#C/C(=C/c1ccc(-c2ccc(S(N)(=O)=O)cc2)o1)C(=O)Nc1ccccc1 | 14.1 | 0.9 | -2.8 | 3.1 | 16.7 | . | .
Cc1ccc(C(=O)N2CCN(c3ncnc4c(C)csc34)CC2)cc1 | 9.7 | -4.5 | . | 18.6* | -2.7 | 7.2 | 17.3
CCN(CC)c1ccc(/C=C(/C#N)C(=O)NC(C)C)o1 | 1.9 | -31.7 | 1.5 | 26.8* | -0.6 | 30.4* | 12.6
O=C(O)CCS(=O)(=O)c1nc(-c2cccs2)cc(C(F)(F)F)n1 | -2.4 | -2.8 | 2.9 | 7.2 | -8.4 | . | .
CS(=O)(=O)Nc1cccc(-c2cc(NC=O)c3ncc(-c4ccc(F)cc4)n3c2)c1 | . | . | . | . | -0.8 | . | .
CCN(CC)c1ccc(/C=C(/C#N)C(=O)NCc2ccccc2)o1 | -3.9 | -104.2 | 0.3 | 103.3* | -7.0 | 153.0* | 5.8
CCN1C(=O)[C@@H]2[C@@H](c3ccc(-c4ccc(Cl)c(Cl)c4)c(OC)c3)N3CCCC[C@@]3(C(=O)OC)[C@@H]2C1=O | 8.0 | 6.3 | . | -5.3 | -0.8 | . | .
CCCCCC(=O)Cc1cc(O)cc2c1C(=O)Oc1cc(O)c(C(=O)O)c(CCCCC)c1O2 | . | . | . | -1.9 | . | . | .
O=[N+]([O-])c1ccc(S(=O)(=O)N2CCN(Cc3ccco3)CC2)cc1 | -5.1 | 2.5 | . | 3.3 | -4.2 | . | .
CCOC(=O)CSc1ncnc2c(C(=O)OCC)c3n(c12)CCC3 | -1.5 | -2.3 | -11.4 | 0.2 | -9.3 | . | .
CN1CCN(C(=O)CCN2C(=O)/C(=C/c3cccc(Br)c3)SC2=S)CC1 | 0.0 | -0.1 | . | 19.1* | -3.7 | 1.6 | 56.0*
CCC(C)(C)n1nnnc1C(c1ccc2ncccc2c1)N1CCN(c2nc3ccccc3s2)CC1 (configuration not stated) | -7.3 | -9.7 | 5.0 | 18.1* | 1.5 | 10.7 | 25.9*
CC(OC(=O)CN1C(=O)c2ccccc2C1=O)C(=O)N(C)c1ccccc1 (configuration not stated) | 2.2 | -0.7 | . | 3.6 | -5.4 | . | .
O=C(CNC(=O)c1ccc(S(=O)(=O)N2CCCC2)cc1)N/N=C/c1ccc(Cl)cc1Cl | 2.0 | -7.2 | 0.4 | 23.5* | 3.3 | 5.2 | 7.6
